According to PubChem BioAssay (Tox21):
Where “and” joins values, the source holds several entries; their conditions need not be identical. Equal values may be shown once. Inconclusive results are not listed. Some compounds were tested as several samples or in several runs, with calls that do not always agree. Calls of active or inactive are those of the source. Unless noted, calls follow the shape of the dose curve; as a rule, active = well fitted curve in the direction sought with a large enough effect in the repeat runs; inconclusive = weak or mixed curves; inactive = no such curve, though single readings can be large; an effect the other way counts as inactive or inconclusive.

Legend:
[1] = qHTS assay to identify small molecule antagonists of the thyroid receptor (TR) signaling pathway (AID 743065); also: series mostly up to about 70 µM; nearly all actives have a fitted effect of over 55% in size
Method in brief: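 Antagonism measured as loss of luciferase signal in GH3 cells stably carrying a TRE-luciferase reporter, co-treated with compound and T3 (1 nM final) for 23.5 h at 37 C. Viability was read in the same well by CellTiter-Fluor.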

[2] = tested on: thyroid hormone receptor (rat, GH3 cells); experiment: qHTS assay to identify small molecule agonists of the thyroid receptor (TR) signaling pathway (AID 743066; calls by dose curve)
[3] = biological target: Estrogen receptor (Homo sapiens) (UniProt P03372); experiment: qHTS assay to identify small molecule antagonists of the estrogen receptor alpha (ER-alpha) signaling pathway (AID 743069; active = well fitted curve in the direction sought with a large enough effect in the signal ratio in the repeat runs, not every such curve was filed as active; the % refers to the signal ratio)
Estrogen receptor (Homo sapiens), sequence (P03372 whole entry, looked up): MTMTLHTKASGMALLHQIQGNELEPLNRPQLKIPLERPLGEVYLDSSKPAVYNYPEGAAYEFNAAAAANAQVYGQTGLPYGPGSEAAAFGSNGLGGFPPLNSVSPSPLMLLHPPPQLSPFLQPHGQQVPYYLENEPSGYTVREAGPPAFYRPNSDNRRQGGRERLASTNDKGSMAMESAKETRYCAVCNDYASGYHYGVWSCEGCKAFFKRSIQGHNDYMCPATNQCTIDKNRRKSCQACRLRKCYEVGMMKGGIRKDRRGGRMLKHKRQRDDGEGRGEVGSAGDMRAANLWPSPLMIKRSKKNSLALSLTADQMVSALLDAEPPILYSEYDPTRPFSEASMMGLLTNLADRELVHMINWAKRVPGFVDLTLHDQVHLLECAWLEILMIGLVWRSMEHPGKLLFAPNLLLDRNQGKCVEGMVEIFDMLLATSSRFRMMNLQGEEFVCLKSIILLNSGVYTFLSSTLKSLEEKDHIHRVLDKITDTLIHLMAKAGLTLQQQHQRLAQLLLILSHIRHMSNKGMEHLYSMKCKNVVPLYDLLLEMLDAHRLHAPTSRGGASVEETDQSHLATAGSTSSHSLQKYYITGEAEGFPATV
Method in brief: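 Fluorescence intensity from a beta-lactamase FRET substrate served as the read-out. Cells: HEK293 with stably integrated ER-alpha-UAS-bla reporter. Agonist 17beta-estradiol was co-added with compounds; incubation 18 hr at 37C, substrate 2 hr at room temperature.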

[4] = qHTS assay to identify small molecule antagonists of the estrogen receptor alpha (ER-alpha) signaling pathway - cell viability counter screen (AID 743074; calls by dose curve; also: nearly all actives have a fitted effect of over 45% in size)
[5] = biological target: Estrogen receptor (Homo sapiens) (UniProt P03372); experiment: qHTS assay to identify small molecule agonists of the estrogen receptor alpha (ER-alpha) signaling pathway (AID 743075; calls by dose curve)
[6] = biological target: Estrogen receptor (Homo sapiens) (UniProt P03372); experiment: qHTS assay to identify small molecule agonists of the estrogen receptor alpha (ER-alpha) signaling pathway using the BG1 cell line (AID 743079); also: nearly all actives have a fitted effect of over 20% in size; also: potency is read from the fitted curve at half-maximal effect
[7] = qHTS assay to identify small molecule antagonists of the estrogen receptor alpha (ER-alpha) signaling pathway using the BG1 cell line (AID 743080; calls by dose curve;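 also: BG1 cells stimulated with 17beta-estradiol alongside compound; series mostly up to about 70 µM; nearly all actives have a fitted effect of over 25% in size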)
Method in brief: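 Luciferase inhibition measured with ONE-Glo after 30 min at RT in BG1Luc4E2 cells given test compounds and 17beta-estradiol for 21.5 h at 37 C; CellTiter-Fluor viability read in the same wells beforehand.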

[8] = qHTS assay to identify small molecule antagonists of the estrogen receptor alpha (ER-alpha) signaling pathway using the BG1 cell line - cell viability counter screen (AID 743081);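 also: compound given together with 17beta-estradiol as the ER stimulus; series mostly up to about 70 µM; nearly all actives have a fitted effect of over 45% in size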
Aromatase (Homo sapiens) = Aromatase (Homo sapiens) (UniProt P11511); experiment: qHTS assay to identify aromatase inhibitors (AID 743083); also: series mostly up to about 70 µM; nearly all actives have a fitted effect of over 55% in size
Aromatase (Homo sapiens), sequence (P11511 whole entry, looked up): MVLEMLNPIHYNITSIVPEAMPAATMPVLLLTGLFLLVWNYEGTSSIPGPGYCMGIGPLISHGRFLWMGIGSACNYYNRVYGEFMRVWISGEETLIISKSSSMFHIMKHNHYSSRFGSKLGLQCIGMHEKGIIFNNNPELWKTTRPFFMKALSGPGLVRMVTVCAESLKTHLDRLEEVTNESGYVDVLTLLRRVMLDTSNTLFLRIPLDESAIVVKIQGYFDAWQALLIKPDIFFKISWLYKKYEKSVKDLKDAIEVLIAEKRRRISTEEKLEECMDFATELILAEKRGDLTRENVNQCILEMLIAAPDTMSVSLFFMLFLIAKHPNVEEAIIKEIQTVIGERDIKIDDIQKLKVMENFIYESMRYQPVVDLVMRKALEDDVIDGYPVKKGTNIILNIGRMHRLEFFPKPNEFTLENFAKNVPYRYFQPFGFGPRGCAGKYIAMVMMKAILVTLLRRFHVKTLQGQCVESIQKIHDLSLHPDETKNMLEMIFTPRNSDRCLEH

[9] = qHTS assay to identify aromatase inhibitors - cell viability counter screen (AID 743084);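 also: cells stimulated with testosterone during compound exposure; nearly all actives have a fitted effect of over 55% in size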
[10] = biological target: Aryl hydrocarbon receptor (Homo sapiens) (UniProt P35869); experiment: qHTS assay to identify small molecule that activate the aryl hydrocarbon receptor (AhR) signaling pathway (AID 743085);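 also: HG2L7.5c1 human HepG2 liver cells with stably integrated DRE-driven firefly reporter; series mostly up to about 70 µM; nearly all actives have a fitted effect of over 15% in size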
Aryl hydrocarbon receptor (Homo sapiens), sequence (P35869 whole entry, looked up): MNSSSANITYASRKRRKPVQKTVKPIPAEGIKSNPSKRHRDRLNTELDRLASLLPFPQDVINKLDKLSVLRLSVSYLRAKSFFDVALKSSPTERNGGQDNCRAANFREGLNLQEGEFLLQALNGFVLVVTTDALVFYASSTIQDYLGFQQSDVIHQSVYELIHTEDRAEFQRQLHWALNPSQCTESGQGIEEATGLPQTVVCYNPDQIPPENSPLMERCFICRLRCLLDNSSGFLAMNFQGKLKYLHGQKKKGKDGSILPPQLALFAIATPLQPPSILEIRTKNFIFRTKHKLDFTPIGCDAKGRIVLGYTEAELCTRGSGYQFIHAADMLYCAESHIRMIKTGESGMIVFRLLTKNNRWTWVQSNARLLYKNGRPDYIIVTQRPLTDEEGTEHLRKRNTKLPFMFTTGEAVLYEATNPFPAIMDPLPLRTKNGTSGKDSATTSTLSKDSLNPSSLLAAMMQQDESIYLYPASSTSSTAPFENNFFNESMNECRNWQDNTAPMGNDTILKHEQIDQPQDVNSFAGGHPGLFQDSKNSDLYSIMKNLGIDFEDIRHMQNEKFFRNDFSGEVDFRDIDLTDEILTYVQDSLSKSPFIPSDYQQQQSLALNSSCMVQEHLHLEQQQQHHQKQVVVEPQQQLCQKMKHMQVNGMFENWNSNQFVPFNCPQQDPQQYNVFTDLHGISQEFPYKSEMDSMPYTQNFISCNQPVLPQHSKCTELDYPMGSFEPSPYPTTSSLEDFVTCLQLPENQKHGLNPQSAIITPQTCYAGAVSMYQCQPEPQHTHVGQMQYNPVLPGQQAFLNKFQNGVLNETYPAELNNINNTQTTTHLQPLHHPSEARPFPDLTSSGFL
Method in brief: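 HepG2 cells (HG2L7.5c1) stably carrying a firefly luciferase reporter driven by 20 dioxin responsive elements were exposed to compound for 24 h at 37C after a 5 h settling period; luminescence rise (ONE-Glo) indicated activation.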

[11] = qHTS assay to identify small molecule that activate the aryl hydrocarbon receptor (AhR) signaling pathway - cell viability counter screen (AID 743086);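 also: HepG2 liver cells carrying the AhR DRE luciferase reporter; series mostly up to about 70 µM; nearly all actives have a fitted effect of over 45% in size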
Method in brief: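 Cytotoxicity counter screen: CellTiter-Fluor signal (30 min, 37 C) in 4000 HepG2 cells/well carrying the DRE-luciferase reporter, following 24 h compound exposure at 37 C.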

[12] = biological target: Peroxisome proliferator-activated receptor gamma (Homo sapiens) (UniProt P37231); experiment: qHTS assay to identify small molecule agonists of the peroxisome proliferator-activated receptor gamma (PPARg) signaling pathway (AID 743094; active = well fitted activation curve with a large enough effect in the signal ratio in the repeat runs, not every such curve was filed as active; the % refers to the signal ratio)
Peroxisome proliferator-activated receptor gamma (Homo sapiens), sequence (P37231 whole entry, looked up): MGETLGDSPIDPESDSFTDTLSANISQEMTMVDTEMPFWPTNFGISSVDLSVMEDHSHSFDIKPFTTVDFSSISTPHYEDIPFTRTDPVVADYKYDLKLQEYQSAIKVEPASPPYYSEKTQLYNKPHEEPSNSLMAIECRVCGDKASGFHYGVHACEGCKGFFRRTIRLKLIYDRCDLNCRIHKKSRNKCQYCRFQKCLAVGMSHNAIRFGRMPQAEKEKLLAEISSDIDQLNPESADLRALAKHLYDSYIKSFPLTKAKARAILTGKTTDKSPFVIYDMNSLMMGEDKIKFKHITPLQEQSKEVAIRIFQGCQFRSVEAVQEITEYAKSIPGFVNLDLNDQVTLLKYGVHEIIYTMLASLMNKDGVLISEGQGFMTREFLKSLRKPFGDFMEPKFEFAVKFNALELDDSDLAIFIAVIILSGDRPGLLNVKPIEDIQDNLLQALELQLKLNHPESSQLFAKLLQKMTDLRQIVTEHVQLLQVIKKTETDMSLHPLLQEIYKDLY
Method in brief: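 Cell-based bla reporter, HEK293H background, PPARg-driven UAS. Pre-incubation 5 h, 37C, 5% CO2. Compound 17 h, 37C. Substrate 1 h RT; fluorescence.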

[13] = biological target: Peroxisome proliferator-activated receptor gamma (Homo sapiens) (UniProt P37231); experiment: qHTS assay to identify small molecule antagonists of the peroxisome proliferator-activated receptor gamma (PPARg) signaling pathway (AID 743191; calls by dose curve; also: series mostly up to about 63 µM; nearly all actives have a fitted effect of over 30% in size)
Method in brief: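 Beta-lactamase reporter under UAS control in HEK293H PPARg-bla cells; compound treatment 17 h at 37C. Read-out: fluorescence intensity after 1 h room-temperature incubation with LiveBLAzer B/G FRET substrate.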

[14] = qHTS assay to identify small molecule antagonists of the peroxisome proliferator-activated receptor gamma (PPARg) signaling pathway - cell viability counter screen (AID 743194); also: nearly all actives have a fitted effect of over 55% in size
Method in brief: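 Viability was measured as CellTiter-Glo luminescence in GeneBLAzer PPARg UAS-bla HEK293H cells. These cells had been exposed 17 h at 37 C to compounds together with rosiglitazone at 50 nM final, with the beta-lactamase readout taken in the same wells.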

[15] = qHTS assay for small molecule agonists of the antioxidant response element (ARE) signaling pathway - cell viability counter screen (AID 743203; calls by dose curve; also: nearly all actives have a fitted effect of over 55% in size)
Method in brief: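 Measured in the same wells as the beta-lactamase ARE reporter, this read-out is CellTiter-Glo luminescence from HepG2 ARE-bla cells given compounds for 16 hrs.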

[16] = qHTS assay for small molecule activators of the heat shock response signaling pathway - cell viability counter screen (AID 743209); also: nearly all actives have a fitted effect of over 50% in size
Method in brief: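 Same-well multiplex: after 2.5 h room-temperature incubation with LiveBLAzer B/G substrate and fluorescence reading, CellTiter-Glo reagent was added to HSE-bla HeLa cells that had received compound for 5 h at 37 C; luminescence read after 30 min.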

[17] = qHTS assay for small molecule activators of the heat shock response signaling pathway (AID 743210; active = well fitted activation curve with a large enough effect in the signal ratio in the repeat runs, with a control signal flat, not every such curve was filed as active; the % refers to the signal ratio;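 also: HeLa cells with beta-lactamase reporter driven by heat shock elements; series mostly up to about 63 µM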)
Method in brief: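 Fluorescence from a cleaved B/G FRET substrate (2.5 h, room temp) reports HSE-driven beta-lactamase in HeLa cells treated 5 h at 37 C with DMSO-dissolved compounds.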

[18] = qHTS assay to identify small molecule agonists of the peroxisome proliferator-activated receptor delta (PPARd) signaling pathway - cell viability counter screen (AID 743211); also: nearly all actives have a fitted effect of over 55% in size
Method in brief: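 PPARd-bla HEK293H cells (UAS-beta-lactamase reporter) were treated with compounds for 17 h at 37 C. Viability was then read in the same wells by CellTiter-Glo luminescence after 30 min at room temperature.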

[19] = qHTS assay for small molecule agonists of the antioxidant response element (ARE) signaling pathway (AID 743202; active = well fitted activation curve with a large enough effect in the signal ratio in the repeat runs, not every such curve was filed as active; the % refers to the signal ratio)
Method in brief: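 Beta-lactamase reporter activity, read as fluorescence intensity, reflects ARE/Nrf2 pathway induction in HepG2 cells after 16 h compound exposure at 37 C; substrate loading was 2 h at room temperature.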

Measured: Potency

O=C(O)CS
not listed: [19]
inactive: all other assays above

CCCNC(=O)NS(=O)(=O)c1ccc(Cl)cc1
inactive: all assays above

Cc1ccc(S(=O)(=O)NC(=O)NN2CCCCCC2)cc1
inactive and 30.6 µM (active): [6]
inactive: all other assays above

Cc1cn([C@H]2C[C@H](N=[N+]=[N-])[C@@H](CO)O2)c(=O)[nH]c1=O
inactive and 17.7 µM (active): [6]
not listed: [19]
inactive: all other assays above

CC(O)C(=O)O (stereo not drawn)
not listed: [12] | [13]
inactive: all other assays above

CC(C)(Oc1ccc(C2CC2(Cl)Cl)cc1)C(=O)O (stereo not drawn)
not listed: [12]
inactive: all other assays above

Cc1cc(=O)n(-c2ccccc2)n1C
not listed: [17] | [19]
inactive: all other assays above
